KB-3-1 tox – kills parental KB-3-1 adenocarcinoma cells. actives 1.4% (n = 400,000). Potency, µM (series often up to 46.1 µM), hits mostly cytotoxic. KB-3-1 viability, CellTiter-Glo ATP luminescence, 72 h; note: % is set by controls: 0 for no effect and ±100 for the full control effect; nearly all actives have a fitted effect of over 60% in size
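KB-3-1 parental drug-naive adenocarcinoma cells in DMEM/10% FBS, incubated 72 h at 37 C with pin-transferred compounds across a concentration series. Viability by CellTiter-Glo luminescence; concentration-response curves fitted after normalization.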
KB-V1 MDR tox – kills drug-selected multidrug resistant KB-V1 cells | KB-V1 MDR cells viability, CellTiter-Glo, 72 h | Potency, µM (highest dose often 46.1 µM), usual class: cytotoxic | actives 3.4% (n = 400,000) | AID 1347076; note: % is set by controls: 0 for no effect and ±100 for the full control effect; nearly all actives have a fitted effect of over 60% in size
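Compound-treated KB-V1 multidrug-resistant cells, 72 h, 37 degrees C; viability by CellTiter-Glo. Fitted qHTS curves give the values.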
SW480 rerep – induces DNA re-replication in SW480 colon adenocarcinoma cells; SW480 DNA re-replication, Hoechst DNA content imaging, 48 h; Potency, µM (highest dose often 46.1 µM), without a hit: at the highest dose re-replication activation, usual class: activators; actives 1.8% (n = 340,000); AID 624297; note: % of control where 0% means no effect; nearly all actives have a fitted effect of over 55% in size
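First, 250 cells per well were seeded. Next, compound or vehicle (23 nL) was pinned in, plates sat 48 hr at 37 C. Finally Hoechst was added for 40 min before fluorescence scanning.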
MCF10A rereplic – induces DNA re-replication in MCF 10a normal breast cells; actives 2.9% (n = 350,000); Potency, µM (series often up to 46.1 µM), for the others: at the highest dose activity, positive = re-replication, usual class: activators; AID 624296; MCF 10A DNA re-replication, Hoechst nuclear intensity, 48 h; note: % of control where 0% means no effect; nearly all actives have a fitted effect of over 50% in size
HT1080 IDH1KD tx – toxicity to HT-1080 IDH1 knockdown cells (counter line) | actives 2% (n = 360,000) | Potency, µM (top dose mostly 46.1 µM), inactives show at the top dose activity, negative = toxicity, usual class: cytotoxic | HT-1080 IDH1 knockdown viability, ATP luminescence, 48 h;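 note: 0% = DMSO wells and -100% = cell-free medium wells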
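IDH1KD HT-1080 cells, 750/well, RPMI + 5% FBS; compound pinned after 2 h settling; 48 h, 37 °C; CellTiter-Glo luminescence; % activity normalised to DMSO and no-cell wells; curves fitted, classed by r2 and efficacy.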
HT1080NT lethal – kills 2HG-producing HT-1080-NT fibrosarcoma cells | Potency, µM (top dose mostly 46.1 µM), without a hit: at the highest dose activity, negative = less viability, hits mostly cytotoxic | HT-1080-NT fibrosarcoma viability, CellTiter-Glo ATP luminescence, 48 h | actives 1.6% (n = 360,000) | AID 686970;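 note: NT is the 2HG producing partner of a matched IDH1 knockdown line; 0% = DMSO-treated cells and -100% = media-only wells without cells; nearly all actives have a fitted effect of over 55% in size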
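Compounds were tested in concentration-response format on HT-1080-NT cells for 48 hours at 37 degrees C. Cell viability came from CellTiter-Glo luminescence; curves were classified by r2, response magnitude and activity.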
Numbers without * were called inactive; i = inactive; ? = inconclusive; / = not tested or not shown. Rows were chosen to be rich in hits. Some 7.9% of all compounds tested hit in one or more screens of this group. Calls come from the whole dose curve; as a rule, active = well fitted curve in the direction sought with a large enough effect; inconclusive = small, poorly fitted or top-dose-only effect, or another doubt; inactive = no such curve, though single readings can be large; an effect the other way counts as inactive or inconclusive. Potency is the fitted concentration of half-maximal effect.

SMILES | KB-3-1 tox | KB-V1 MDR tox | SW480 rerep | MCF10A rereplic | HT1080 IDH1KD tx | HT1080NT lethal
N/C(Cc1ccc([N+](=O)[O-])cc1)=N\OC(=O)c1ccc([N+](=O)[O-])cc1 | i | ? | -6.0% | 2.0% | -3.8% | -0.5%
Cn1c2ccccc2c(=O)c2ccc(C#Cc3ccc(N)cc3)cc21 | i | i | 14.6µM* | ? | ? | ?
Cc1nn(-c2ccccc2)c(N2CCCC2)c1/C=N/NC(=S)Nc1ccc(F)cc1 | ? | i | 5.8µM* | 3.5% | 0.0% | -3.3%
COc1ccc(S(=O)(=O)N2CCN(CC(=O)Nc3ccc(C)c(F)c3)CC2)cc1 | i | 6.51µM* | -3.6% | -2.2% | -13.5% | -0.6%
COc1ccc(-c2cn[nH]c2-c2ccc(OCc3ccc([N+](=O)[O-])cc3)cc2O)cc1OC | ? | 4.11µM* | 3.8% | -1.4% | -23.6% | -22.0%
CCSc1cnn(-c2ccccc2)c(=O)c1SCC | i | i | -0.2% | 4.4% | 5.3% | 1.4%
N=C1/C(=C/c2cccn2Cc2ccc(Cl)cc2)C(=O)N=C2SC=CN12 | i | i | 10.1% | ? | 20.6µM* | 16.4µM*
O=C(NC(=S)N(CCc1ccccc1)CCc1ccccc1)c1ccco1 | ? | 6.51µM* | ? | 14.3% | -16.3% | -7.5%
CC1=C(C(=O)Nc2ccc(C)cc2C)C(c2cccs2)n2nc(SCc3ccccc3Cl)nc2N1 (centres undefined) | i | i | / | / | / | /
CC(=O)c1c(C)nc2sc3c(=N)n(N)cnc3c2c1-c1ccc(Cl)cc1 | ? | 18.4µM* | -71.2% | 9.9% | 1.6% | 3.7%
COc1ccc(OC)c(C2=Nn3c(nnc3-c3ccncc3)SC2)c1 | i | i | ? | -2.8% | -6.0% | ?
Cc1ccc(C2=NN(S(C)(=O)=O)C(c3ccc4c(c3)OCO4)C2)cc1 (centres undefined) | i | ? | 2.7% | 10.8% | 2.0% | 2.4%
COc1cccc(CNC(=O)CN2C(=O)CSc3ccc(S(=O)(=O)N(C)C)cc32)c1 | i | i | / | / | / | /
CSC1=NC(C(Cl)(Cl)Cl)N=C(c2ccccc2)N1 (centres undefined) | 3.26µM* | 5.8µM* | ? | ? | 20.6µM* | ?
O=C(NCCc1cccs1)C1CC(c2c(Cl)cccc2Cl)=NO1 (centres undefined) | i | i | 11.8% | 1.2% | -3.6% | 16.4%
COc1ccccc1NC(=O)C1CCCN(c2nnc(C)c3c(C)n(-c4ccccc4)nc23)C1 (centres undefined) | i | i | / | / | / | /
C[C@H]1CN([C@@H](C)CO)C(=O)CCCn2nncc2CO[C@H]1CN(C)C(=O)Nc1ccc2c(c1)OCO2 | i | i | / | / | -1.0% | 0.6%
C/C(=N\NC(=O)C1(C)CC1(Br)Br)c1ccc([N+](=O)[O-])cc1 (centres undefined) | i | i | -11.3% | 1.5% | -0.4% | 0.7%
COc1cc2c(cc1OC)CN(C(=O)c1cccc(S(=O)(=O)N3CCc4ccccc43)c1)CC2 | i | 20.6µM* | 25.4% | ? | -28.7% | -1.6%
Cc1ccc(NC(=O)CSc2nc3ccccc3c3nc4ccccc4n23)cc1 | 0.92µM* | 1.64µM* | 0.651µM* | 1.46µM* | 0.282µM* | 0.398µM*
CCSc1nc2ccccc2c(OCc2ccccc2Cl)c1C(=O)OC | i | i | / | / | / | /
CN(C)c1ccc(/C=C/c2cc[n+](C)cc2)cc1 | 23.1µM* | i | ? | ? | ? | -21.6%
Cc1ccc2c(c1)N(CCC(=O)NCc1ccccc1Cl)C(=O)CO2 | i | i | / | / | / | /
Nc1nc(Br)c2ccccc2c1-c1ccccc1 | i | i | ? | 22.4µM* | -26.3% | -15.1%
CCOc1ccc2nc(S(=O)(=O)NC(=O)C3(C)CCN3C(=O)c3c(C)noc3C)sc2c1 (centres undefined) | i | i | / | / | 5.8% | 17.4%

High-throughput results from PubChem BioAssay.
